# Screening data as filed in PubChem BioAssay.
# ALOX12 inhib: inhibitors of human 12-lipoxygenase (ALOX12) | purified 12-hLO, xylenol orange hydroperoxide absorbance | Potency, µM (highest dose often 57.1 µM), most hits filed as inhibitors | P18054 | 150,000 tested, 0.12% active; active means well fitted inhibition curve with a large enough effect; inconclusive means small, poorly fitted or top-dose-only effect; further: nearly all actives have a fitted effect of over 55% in size
# Target sequence (P18054 whole entry, looked up): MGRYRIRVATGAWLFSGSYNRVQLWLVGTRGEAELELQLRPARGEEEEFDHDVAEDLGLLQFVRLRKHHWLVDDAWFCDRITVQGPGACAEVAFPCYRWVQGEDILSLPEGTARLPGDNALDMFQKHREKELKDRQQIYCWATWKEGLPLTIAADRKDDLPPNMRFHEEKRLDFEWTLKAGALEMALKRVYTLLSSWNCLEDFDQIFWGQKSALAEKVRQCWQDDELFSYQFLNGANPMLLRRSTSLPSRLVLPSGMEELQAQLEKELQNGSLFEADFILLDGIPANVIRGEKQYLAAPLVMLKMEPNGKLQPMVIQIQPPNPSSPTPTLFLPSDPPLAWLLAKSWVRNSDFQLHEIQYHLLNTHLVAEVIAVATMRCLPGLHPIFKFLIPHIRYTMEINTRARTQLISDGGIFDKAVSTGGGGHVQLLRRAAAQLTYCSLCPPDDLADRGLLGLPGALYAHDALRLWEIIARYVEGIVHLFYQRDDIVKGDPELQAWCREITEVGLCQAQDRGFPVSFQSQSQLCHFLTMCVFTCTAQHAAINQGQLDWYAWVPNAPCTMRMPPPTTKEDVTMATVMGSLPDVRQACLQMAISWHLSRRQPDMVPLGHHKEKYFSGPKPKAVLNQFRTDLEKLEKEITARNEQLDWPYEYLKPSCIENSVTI
#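 Hydroperoxide formation by human 12-lipoxygenase from 40 uM arachidonic acid was followed colorimetrically via ferric-xylenol orange complex, using the 573/405 nm absorbance ratio. Enzyme concentration was 150 nM, with 30 min reaction at room temperature.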
# PNC assembly inh: blocks assembly of the perinucleolar compartment; PC3M PTB-GFP, PNC prevalence imaging, 16 h; stronger effect = lower value; activity change (PNC), negative = inhibition, % at 10 µM; 140,000 tested, 3.1% active;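 active means readout at or below -70, meaning at least 70% loss of cells showing the perinucleolar compartment, a nuclear body marking cancer cells; inconclusive means readout between -30 and a set limit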
#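 Read-out is percentage of cells bearing a perinucleolar compartment, from automated 20x imaging of fixed, Hoechst-stained PC3M PTB-GFP cells. Cells were seeded 4 h, then exposed 16 h to compound (23 nl of library stock) in duplicate plates.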
# Lamin A splicing: LMNA splicing modulation; HeLa LMNA splicing GFP/RFP minigene ratio, 48 h; Potency, µM (doses to about 46.1 µM), actives largely listed as inhibitors; 200,000 tested, 0.01% active; active means well fitted inhibition curve with a large enough effect in the signal ratio, with a control signal flat, not every such curve was filed as active; inconclusive means small, poorly fitted or top-dose-only effect, or effect the other way, or a change in a side signal; the % refers to the signal ratio
#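 S3 HeLa stable clones carrying a lamin A-EGFP splicing minigene plus DsRed2 were seeded at 600 cells/well in Opti-MEM with 2% FBS, pin-dosed and incubated 48 h at 37°C. Acumen cytometry (488 nm) gave the GFP/RFP total-intensity ratio.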
# ALDH1A1 inh: inhibitors of human aldehyde dehydrogenase 1A1; AID 1030; Potency, µM (highest dose often 75.3 µM), usual class: inhibitors; Purified ALDH1A1, NADH fluorescence, propionaldehyde substrate; 220,000 tested, 7.3% active; P00352
# HPGD block: blocks human HPGD enzyme activity. AID 894. P15428. purified HPGD, NADH fluorescence kinetic, PGE2 substrate. Potency, µM, most hits filed as inhibitors. 150,000 tested, 4.3% active
#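 20 nM HPGD preincubated 15 min at room temperature with compound in 50 mM Tris-HCl pH 8, 0.01% Tween 20. Started with 1 mM NAD+ and 30 uM prostaglandin E2; NADH fluorescence (360/450 nm) read 5 times over 30-s intervals, last minus first.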
# A number is an active result; 0 = inactive; ? = inconclusive; - = not tested or not shown. A selection: hits, their analogues and other compounds. The true share with any hit is near 10%. Unless noted, the call rests on the fitted dose curve; in most records, active means well fitted inhibition curve with a large enough effect (not every such curve was filed as active); inconclusive means small, poorly fitted or top-dose-only effect, or another doubt; inactive means no such curve, though single readings can be large or run the other way.
SMILES,ALOX12 inhib,PNC assembly inh,Lamin A splicing,ALDH1A1 inh,HPGD block
CC(C)CNC(=O)CCCc1ccccc1,0,0,0,0,14.1µM
C=CCOc1ccc2ccccc2c1/C=N/O,0,0,0,0,2.5µM
Cc1ccc(C)c(NC(=O)Cn2cc(C(=O)c3ccncc3)c(=O)c3cc(F)ccc32)c1,-,-,0,-,-
O=C1CC(N2CCN(c3ccccn3)CC2)C(=O)N1c1ccc(Cl)cc1 (stereo unspecified),-,-,-,25µM,-
Cc1c(C(=O)O)[nH]c2c1C(=O)CC(c1ccccc1)C2 (stereo unspecified),0,0,0,0,0
Cc1cn2c(nc(=O)c3cccnc32)s1,0,0,0,?,?
COc1ccc(-c2nc(-c3ccccn3)nc(N3CCN(C)CC3)c2C#N)cc1,-,-,-,14µM,-
COc1ccc(Cl)cc1NC(=O)CN(C)C1CCCCC1,0,0,0,0,0
O=C(c1cccc(C(F)(F)F)c1)N1CCCCCC1,0,0,?,0,?
COC(=O)c1ccc(NC(=O)c2cccc(C)c2[N+](=O)[O-])cc1,-,-,0,?,-
CCCCN(CC)CCNC(=O)c1c(C)oc2ncnc(N3CCOCC3)c12,-,-,0,-,-
Nc1nccs1,0,-,-,0,0
CC(C)c1nnc(NC(=O)C2CCCO2)s1 (stereo unspecified),-,-,0,3.8µM,-
O/N=C/c1ccc(-c2cc(Cl)ccc2Cl)o1,0,0,0,0,4.47µM
C=CCC1Cc2c(cccc2[N+](=O)[O-])C(CC=C)N1 (stereo unspecified),-,-,-,15.8µM,-
CCOC(=O)C(=O)Nc1cc([N+](=O)[O-])ccc1C,0,0,0,?,0
CCOC(=O)CC1=NN(c2ccccc2)C(=O)/C1=C\c1ccc(OC)cc1OC,0,0,0,?,28µM
CCCS(=O)(=O)N1CCN(Cc2ccccc2[N+](=O)[O-])CC1,-,-,0,8.9µM,-
Cc1cc(C)cc(C(=O)NC(=S)Nc2ccc3c(c2)OCCO3)c1,0,0,0,13µM,-
CN(C)c1ccc(C2N3CC4(C)CN2CC(C)(C3)C4O)cc1 (stereo unspecified),0,0,0,0.891µM,0
COc1ccc(Cc2nnc(SCC(=O)N3CCc4ccccc4C3)o2)cc1,0,0,0,12.6µM,-
C#CCOCCOCCOCCNc1nc(N2CCN(C(=O)[C@H](CCCCN)n3cc([C@@H](N)CC(C)C)nn3)CC2)nc(N2CCN(C(=O)[C@H](Cc3ccc(O)cc3)n3cc([C@@H](N)CC(C)C)nn3)CC2)n1,-,-,-,0,-
C(=N\n1cnnc1)/c1cccc2ccccc12,0,0,0,0,0
CSc1nc(-c2ccccc2)nc(N2CCCC2)c1C(C)=O,0,0,?,0,20µM
CCOC(=O)n1ccn(C)c1=S,0,-,?,0,0
SMILES,ALOX12 inhib,PNC assembly inh,Lamin A splicing,ALDH1A1 inh,HPGD block
O=c1[nH]c(-[n+]2ccccc2)c(/C=N/NC([S-])=Nc2ccccc2)s1,-,-,-,20µM,-
Cc1ccccc1NC(=O)C(=O)NCC(c1ccc2c(c1)OCO2)N1CCN(c2ccccc2)CC1 (stereo unspecified),-,-,0,-,-
CS(=O)(=O)c1ccc(N)cc1,0,-88,0,0,0
COc1ccc(OC)c(NC(=O)N2CCN(S(=O)(=O)c3ccc4c(ccn4C)c3)CC2)c1,-,-,0,-,-
COc1ccc(-c2nnc(SCC(=O)N3CCCC(C)C3)o2)c(OC)c1 (stereo unspecified),0,0,0,?,15.8µM
O=C(Nc1cccc(Cl)c1Cl)c1cc(S(=O)(=O)N2CCCCC2)ccc1F,-,-,0,-,-
CCOC(=O)CNC(=O)CN1CCCN(S(=O)(=O)c2ccc(Br)s2)CC1,0,0,0,?,0
Cc1nn2c(C)c(C(=O)NC(C)c3ccccc3)cnc2c1-c1ccc(F)cc1 (stereo unspecified),-,-,0,-,-
CCn1c(=O)cc(OCC(=O)N2CCN(c3ccc(F)cc3)CC2)c2ccccc21,-,-,-,0,-
O=C(/C(=N\Nc1ccc([N+](=O)[O-])cc1)Sc1nnnn1-c1ccccc1)c1ccccc1,0,0,?,3.16µM,0
c1ccc(-c2ccccc2OCCCN2CCCC2)cc1,0,-107,0,?,0
CC(=O)N1CCCc2cc(S(=O)(=O)N3CCC(C(=O)Nc4c(C)cccc4C)CC3)ccc21,-,-,0,-,-
